Experiment [1] can be described thus: small molecules captured by biotinylated probe aFSTL3 – biochemical, small-molecule microarray, fluorescence 635/667, stem cell growth factor project, primary screen (AID 1064).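 Also: measures binding of the biotinylated anti-FSTL3 antibody to printed compounds.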 Conditions: higher = more signal.
The nature of experiment [2]: binders from COS7 lysate, DM2A8 probe, primary screen, torsin A project, cell lysate, small-molecule microarray, fluorescence 635/667 (AID 1065). Conditions: higher = more signal, COS7 lysate expressing mutant human TOR1A.
A short description of experiment [3]: small molecules captured by biotinylated probe aFGF2 – biochemical, small-molecule microarray, fluorescence 635/667, stem cell growth factor project, primary screen (AID 1067).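 Also: measures binding of biotinylated aFGF2 protein to printed compounds on slides; z-score merges feature fluorescence and signal-to-noise across triplicate slides.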 Conditions: higher = more signal.
The nature of experiment [4]: small molecules captured by biotinylated probe aFGF10 – biochemical, small-molecule microarray, fluorescence 635/667, stem cell growth factor project, primary screen (AID 1071).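 Also: score merges 667 nm spot intensity and signal to noise from triplicate slides.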 Conditions: higher = more signal.
Experiment [5] addresses Neurogenic locus notch homolog protein 2 (Homo sapiens) (UniProt Q04721). Kind of experiment: small molecules binding Notch2 protein – biochemical, small-molecule microarray, 635 nm fluorescence, stem cell growth factors, primary screen (AID 1073). Conditions: higher = more signal.
The target in experiment [6] is Pro-neuregulin-1, membrane-bound isoform (Homo sapiens) (UniProt Q02297). Kind of experiment: small molecules binding neuregulin-1 protein – biochemical, small-molecule microarray, fluorescence 635/667, psychiatric disease protein project, primary screen (AID 1075).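 Also: score combines 667 nm spot fluorescence with signal to noise.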 Conditions: NRG1 binding, 635 nm fluorescence, higher = more signal.
The test system of experiment [7] is Neuregulin-1 EGF-like domain. As to the kind of experiment: small molecules binding NRG1 EGF domain – biochemical, small-molecule microarray, 635 nm fluorescence, primary screen (AID 1081).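 Also: binding of the protein to compounds printed on small-molecule microarray slides.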 Conditions: higher = more signal.
Experiment [8] in a line: FRG1 expression reporter modulators in myotubes – cell-based, C2C12 myotubes, firefly/Renilla luciferase, luminescence, FRG1 inhibition for FSHD, primary screen (AID 1084). Conditions: FRG1 promoter luciferase, higher = more signal, called active from +8 up or from −8 down.
The nature of experiment [9]: small molecules captured by biotinylated probe aFST – biochemical, small-molecule microarray, fluorescence 635/667, stem cell growth factor project, primary screen (AID 1086).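 Also: score merges 667 nm fluorescence with signal-to-noise of each printed compound spot.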 Conditions: higher = more signal.
Experiment [10] is described as follows: binders of probe aHhip on microarray, primary screen, stem cell growth factor project, biochemical, small-molecule microarray, fluorescence 635/667 (AID 1087).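 Also: score merges spot fluorescence at 667nm with spot signal to noise ratio.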 Conditions: higher = more signal.
The subject of experiment [11] is PRMT1 (protein arginine N-methyltransferase 1). As to the kind of experiment: small molecules binding arginine methyltransferase PRMT1 – biochemical, small-molecule microarray, 635 nm fluorescence, primary screen (AID 1088).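 Also: binding of Prmt1 protein to compounds spotted on small-molecule microarray slides.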 Conditions: higher = more signal.
A short description of experiment [12]: growth effects on S. cerevisiae YJM789 – YJM789 clinical isolate, OD600, 24 h, basal, primary screen (AID 1089).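 Also: growth of clinical yeast isolate S. cerevisiae YJM 789 seeded 1000 cells per well; test concentration not given here.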 Conditions: higher = more signal, called active from +8 up or from −8 down.
The nature of experiment [13]: S. pombe growth modifiers, basal conditions – strain 972, OD600, 24 h, no modulator, primary screen (AID 1090).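 Also: basal condition with compound alone and no growth modifier present; test concentration not given here.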 Conditions: S. pombe 972 growth, higher = more signal, called active from +8 up or from −8 down.
The nature of experiment [14]: budding yeast growth modifiers under rapamycin – strain BY4716, OD600, 96 h, primary screen (AID 1091). Also: test concentration not given here. Conditions: S. cerevisiae BY4716 + rapamycin, higher = more signal, called active from +8 up or from −8 down.
The target in experiment [15] is Torsin-1A-interacting protein 2 (Homo sapiens) (UniProt Q8NFQ8). As to the kind of experiment: small molecules binding lysate-expressed LULL1 – cell lysate, human LULL1 lysate, 635/667 nm fluorescence, primary screen (AID 1092).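 Also: probe is lysate of COS7 cells overexpressing human LULL1; score merges per-feature 667 nm fluorescence with signal-to-noise.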 Conditions: small-molecule microarray, hLULL1 lysate binding, 635 nm fluorescence; higher = more signal.
The nature of experiment [16]: optical density change of DRC41 E. coli – strain DRC41, OD650, 24 h, E. coli filamentation project, primary screen (AID 1093).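 Also: MC1000 strain lacking acrAB efflux and sulA so SOS filamentation is blocked; test concentration not given here.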 Conditions: E. coli DRC41 growth, higher = more signal, called active from +8 up or from −8 down.
The nature of experiment [17]: probe aLefty2 binding to arrayed compounds – biochemical, biotinylated probe, 635/667 nm fluorescence, primary screen (AID 1094).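 Also: score merges spot fluorescence near 667 nm with spot signal-to-noise ratio.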 Conditions: small-molecule microarray, higher = more signal.
Experiment [18] relates to Noggin (protein binding on small-molecule microarray). Kind of experiment: small molecules binding Noggin protein – biochemical, 635/667 nm fluorescence, primary screen (AID 1095).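 Also: score merges 667 nm feature fluorescence with signal to noise over triplicate slides.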 Conditions: 635 nm fluorescence, higher = more signal.
In experiment [19] the target is Neurogenic locus notch homolog protein 3 (Homo sapiens) (UniProt Q9UM47). As to the kind of experiment: small molecules binding NOTCH3 protein – biochemical, 635/667 nm fluorescence, primary screen (AID 1096). Conditions: small-molecule microarray, 635 nm fluorescence, higher = more signal.
Experiment [20] is described as follows: probe aEGFR binding to arrayed compounds – biochemical, biotinylated probe, 635/667 nm fluorescence, primary screen (AID 1097).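 Also: probe is a biotinylated anti-EGFR antibody binding compounds printed on slides; score combines fluorescence near 667 nm and signal to noise of each spot.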 Conditions: small-molecule microarray, higher = more signal.

Activity calls are given as the source filed them.

Chain of Neurogenic locus notch homolog protein 2 (Homo sapiens) (Q04721 whole entry, looked up, canonical isoform): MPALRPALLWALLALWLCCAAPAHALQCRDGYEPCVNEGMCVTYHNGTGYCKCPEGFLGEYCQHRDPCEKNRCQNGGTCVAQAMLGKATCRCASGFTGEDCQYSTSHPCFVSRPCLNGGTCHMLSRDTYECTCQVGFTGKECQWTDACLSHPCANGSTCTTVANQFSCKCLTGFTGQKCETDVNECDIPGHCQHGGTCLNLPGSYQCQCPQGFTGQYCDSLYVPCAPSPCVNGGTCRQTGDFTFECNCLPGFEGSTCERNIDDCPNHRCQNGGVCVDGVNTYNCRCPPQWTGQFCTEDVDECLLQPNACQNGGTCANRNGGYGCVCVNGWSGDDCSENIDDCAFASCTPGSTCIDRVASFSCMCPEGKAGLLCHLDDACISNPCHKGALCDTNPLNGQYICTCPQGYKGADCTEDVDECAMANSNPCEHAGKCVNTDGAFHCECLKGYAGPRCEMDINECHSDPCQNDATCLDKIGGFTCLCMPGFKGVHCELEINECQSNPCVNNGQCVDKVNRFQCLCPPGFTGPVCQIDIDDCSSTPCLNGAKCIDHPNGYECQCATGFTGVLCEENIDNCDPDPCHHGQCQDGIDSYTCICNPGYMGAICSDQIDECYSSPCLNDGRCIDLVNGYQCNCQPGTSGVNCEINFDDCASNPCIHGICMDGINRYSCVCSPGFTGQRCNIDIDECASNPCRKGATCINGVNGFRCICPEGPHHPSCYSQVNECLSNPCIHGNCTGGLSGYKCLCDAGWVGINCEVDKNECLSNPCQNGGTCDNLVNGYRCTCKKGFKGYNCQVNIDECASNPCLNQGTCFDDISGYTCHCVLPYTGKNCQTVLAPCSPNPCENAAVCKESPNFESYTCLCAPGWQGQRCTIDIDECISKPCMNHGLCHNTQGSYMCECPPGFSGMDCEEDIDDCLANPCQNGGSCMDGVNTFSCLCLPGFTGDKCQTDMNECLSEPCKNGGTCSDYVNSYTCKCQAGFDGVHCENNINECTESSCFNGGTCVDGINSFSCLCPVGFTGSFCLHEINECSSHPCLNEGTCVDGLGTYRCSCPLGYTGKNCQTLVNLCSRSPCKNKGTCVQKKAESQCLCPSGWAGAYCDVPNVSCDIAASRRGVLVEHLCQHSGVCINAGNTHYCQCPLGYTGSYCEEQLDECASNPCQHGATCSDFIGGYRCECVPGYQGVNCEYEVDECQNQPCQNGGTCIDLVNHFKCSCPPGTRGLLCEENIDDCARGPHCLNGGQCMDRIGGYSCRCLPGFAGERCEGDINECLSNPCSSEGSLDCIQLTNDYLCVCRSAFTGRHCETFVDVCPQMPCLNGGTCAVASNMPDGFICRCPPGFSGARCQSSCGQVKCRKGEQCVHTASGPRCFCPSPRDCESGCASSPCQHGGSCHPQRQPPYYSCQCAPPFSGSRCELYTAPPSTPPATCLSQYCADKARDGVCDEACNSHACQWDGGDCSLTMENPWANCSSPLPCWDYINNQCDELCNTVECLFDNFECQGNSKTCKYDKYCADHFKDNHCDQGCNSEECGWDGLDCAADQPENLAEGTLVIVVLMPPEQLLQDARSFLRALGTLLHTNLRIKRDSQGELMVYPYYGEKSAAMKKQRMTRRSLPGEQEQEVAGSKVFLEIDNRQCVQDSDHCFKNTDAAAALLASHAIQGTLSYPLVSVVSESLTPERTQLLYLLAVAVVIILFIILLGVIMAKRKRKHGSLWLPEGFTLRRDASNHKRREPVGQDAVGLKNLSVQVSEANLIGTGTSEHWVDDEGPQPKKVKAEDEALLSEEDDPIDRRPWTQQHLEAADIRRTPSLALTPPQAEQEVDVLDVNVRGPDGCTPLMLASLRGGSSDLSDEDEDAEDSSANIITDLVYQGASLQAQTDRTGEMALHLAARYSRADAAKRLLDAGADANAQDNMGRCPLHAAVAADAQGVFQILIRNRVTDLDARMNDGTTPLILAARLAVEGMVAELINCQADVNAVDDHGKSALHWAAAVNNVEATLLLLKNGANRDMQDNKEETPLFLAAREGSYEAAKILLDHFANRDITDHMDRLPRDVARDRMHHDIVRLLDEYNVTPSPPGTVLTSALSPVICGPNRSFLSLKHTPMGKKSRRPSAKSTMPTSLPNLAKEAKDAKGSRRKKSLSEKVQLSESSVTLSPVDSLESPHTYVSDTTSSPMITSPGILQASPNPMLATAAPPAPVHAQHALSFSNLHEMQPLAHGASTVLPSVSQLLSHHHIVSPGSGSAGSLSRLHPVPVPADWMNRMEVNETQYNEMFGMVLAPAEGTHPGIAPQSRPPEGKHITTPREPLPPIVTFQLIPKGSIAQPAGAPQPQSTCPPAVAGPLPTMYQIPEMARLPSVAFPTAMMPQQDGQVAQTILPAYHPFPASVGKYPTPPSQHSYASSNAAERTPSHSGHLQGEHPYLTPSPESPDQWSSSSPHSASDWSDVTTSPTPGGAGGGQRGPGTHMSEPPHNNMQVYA
Chain of Torsin-1A-interacting protein 2 (Homo sapiens) (Q8NFQ8 whole entry, looked up): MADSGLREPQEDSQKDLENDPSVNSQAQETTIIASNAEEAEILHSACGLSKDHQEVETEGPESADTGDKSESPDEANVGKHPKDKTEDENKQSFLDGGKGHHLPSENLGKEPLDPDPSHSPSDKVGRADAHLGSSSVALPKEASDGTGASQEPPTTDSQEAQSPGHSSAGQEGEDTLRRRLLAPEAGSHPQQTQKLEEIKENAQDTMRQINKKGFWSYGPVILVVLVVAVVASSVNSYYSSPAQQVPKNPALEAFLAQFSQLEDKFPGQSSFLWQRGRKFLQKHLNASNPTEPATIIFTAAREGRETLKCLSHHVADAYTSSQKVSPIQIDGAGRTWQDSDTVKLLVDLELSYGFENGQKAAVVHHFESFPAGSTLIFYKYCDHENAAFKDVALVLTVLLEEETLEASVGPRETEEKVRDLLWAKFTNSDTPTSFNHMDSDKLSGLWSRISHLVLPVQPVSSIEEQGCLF
Chain of Pro-neuregulin-1, membrane-bound isoform (Homo sapiens) (Q02297 whole entry, looked up, the tested form may be a part, canonical isoform): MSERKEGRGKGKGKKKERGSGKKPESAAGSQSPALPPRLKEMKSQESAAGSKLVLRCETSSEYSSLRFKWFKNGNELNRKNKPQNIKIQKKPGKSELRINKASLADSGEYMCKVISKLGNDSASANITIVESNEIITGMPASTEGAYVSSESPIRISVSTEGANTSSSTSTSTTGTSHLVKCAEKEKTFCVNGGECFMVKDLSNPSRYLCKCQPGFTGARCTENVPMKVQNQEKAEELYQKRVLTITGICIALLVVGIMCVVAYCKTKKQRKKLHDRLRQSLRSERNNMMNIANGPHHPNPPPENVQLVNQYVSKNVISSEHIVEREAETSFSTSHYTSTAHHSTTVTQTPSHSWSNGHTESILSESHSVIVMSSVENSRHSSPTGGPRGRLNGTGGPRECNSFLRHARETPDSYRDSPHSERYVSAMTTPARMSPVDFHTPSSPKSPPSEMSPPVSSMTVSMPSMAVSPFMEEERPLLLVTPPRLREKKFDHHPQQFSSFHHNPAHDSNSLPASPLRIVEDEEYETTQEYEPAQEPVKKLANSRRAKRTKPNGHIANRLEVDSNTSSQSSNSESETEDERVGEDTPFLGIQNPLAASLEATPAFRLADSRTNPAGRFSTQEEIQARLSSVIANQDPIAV

On to `Cc1ccc(S[C@]2(C(=O)NCCN3CCOCC3)CC(=O)N(C3CCCCC3)[C@@H]2c2ccc(CO)cc2)cc1`, for which the composite z-score in experiment [1] was -0.0386; in experiment [2], -0.439; in [3], -0.158; in experiment [4] it was 0.123; in experiment [5], 0.825; in [6], 1. Besides, the composite z-score in [7] is 1.09; in [9] it was 0.283; in experiment [10], -0.0645; in [11] it was 1.05; in experiment [15] it was 3.05; in experiment [17], -0.072. Also, the composite z-score is 0.218 in [18], 0.404 in [19] and -0.111 in experiment [20]. The z-score in [8] is 0.046 (inactive); in experiment [12] it was -0.0801 (inactive); in experiment [13] it was -0.134 (inactive); in experiment [14], -0.942 (inactive); in experiment [16] it was -0.114 (inactive).
Take `C=CCN1C(=O)[C@]2(Cc3ccccc31)N=C(c1ccc(OCCCO)cc1)O[C@@H]2c1ccccc1`: the composite z-score was 0.5 in experiment [1]; 0.152 in [2]; -0.062 in [3]; 0.439 in [4]; 1.6 in [5]; 0.904 in [6]. Further, the composite z-score in experiment [7] came to 1.2; in [9], 0.961; in experiment [10] it was 0.0854; in experiment [11], 1.33; in experiment [15], 2.76; in [17], 0.235. Besides, the composite z-score in [18] came out at 0.555; in [19] it was 0.923; in experiment [20], 0.0786. The z-score is -2.5 (inactive) in [8]; -2.2 (inactive) in experiment [12]; -4.05 (inactive) in [13]; 0.259 (inactive) in [14]; -2.56 (inactive) in [16].
Regarding `C[n+]1ccc2ccc(O)cc2c1`, the composite z-score in experiment [1] is -0.201; in [2] it was 1.46; in experiment [3], -0.081; in experiment [4] it was 0.0493; in experiment [5], 0.12; in experiment [6] it was 0.615. Further, the composite z-score in experiment [7] is 0.767; in experiment [9] it was -0.173; in experiment [10], -0.0994; in experiment [11], 1.56; in [15], 1.14; in [17], -0.0562. Also, the composite z-score in experiment [18] is 1.01; in experiment [19] it was 1.05; in experiment [20], -0.0453. In addition, the z-score is 1.53 (inactive) in experiment [8]; 0.0119 (inactive) in experiment [12]; -0.208 (inactive) in [13]; 2.96 (inactive) in experiment [14]; -0.992 (inactive) in experiment [16].
In the case of `CC(C)NC(=O)[C@@H]1c2ccccc2C(=O)N(C2CCCCC2)[C@H]1c1ccc(CO)cc1`, the composite z-score in experiment [1] came to 0.0605; in experiment [2] it was 0.562; in experiment [3], 0.0703; in [4] it was 0.74; in experiment [5], 0.851; in [6], 1.15. In addition, the composite z-score in experiment [7] was 1; in experiment [9], 0.333; in [10], -0.216; in [11], 0.4; in experiment [15] it was 1.48; in [17], 0.25. The composite z-score in [18] was -0.123; in experiment [19] it was 0.108; in experiment [20], 0.262. Besides, the z-score was 0.492 (inactive) in experiment [8]; -0.455 (inactive) in [12]; 0.0765 (inactive) in experiment [13]; 0.13 (inactive) in experiment [14]; 0.0495 (inactive) in experiment [16].
Turning to `O=C(NCC(F)(F)F)[C@@H]1c2ccccc2C(=O)N(Cc2ccccc2)[C@H]1c1ccc(CO)cc1`, the composite z-score in experiment [1] was 1.16; in experiment [2], 0.299; in [3] it was -0.0637; in experiment [4] it was -0.358; in experiment [5], -0.514; in [6], 0.0291. The composite z-score in experiment [7] is 0.432; in experiment [9], -0.419; in experiment [10], -0.0078; in [11] it was 1.04; in experiment [15] it was 2.35; in experiment [17], -0.0192. Further, the composite z-score in [18] is -1.34; in experiment [19], -0.612; in experiment [20], -0.194. Besides, the z-score is -1.3 (inactive) in experiment [8]; -0.526 (inactive) in experiment [12]; 0.0532 (inactive) in experiment [13]; 0.13 (inactive) in [14]; 0.544 (inactive) in experiment [16].

These data come from PubChem BioAssay.
